# An excerpt weighted towards active compounds, which were near 3.5% of everything screened.
# 14-3-3 Bad PPI = inhibitors of 14-3-3 zeta/Bad binding, primary screen, biochemical, TR-FRET, bovine 14-3-3 zeta | 14-3-3 protein zeta/delta (Bos taurus), P63103 | inhibition, % at 21.7 µM | 0.71% of 220,000 active | TR-FRET 14-3-3zeta/Dy647-pBad peptide displacement, 1 h;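 active = inhibition above about 70%, limit read from the data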;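 note: 0% = full 14-3-3 plus peptide FRET controls and 100% = background without 14-3-3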
# eIF4E-4G inh = eIF4E–eIF4G protein interaction inhibitors, primary screen, biochemical, uHTS, TR-FRET, eIF4GI fragment. TR-FRET eIF4E-eIF4GI(517-606) binding, 2 h. inhibition, % at 21.7 µM. AID 782, 2007. Eukaryotic translation initiation factor 4E (Mus musculus) + Eukaryotic translation …. 0.37% of 220,000 active;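 active = inhibition above about 30%, limit read from the data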;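 note: 0% = full FRET control wells and 100% = background wells lacking eIF4GI fragment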
# Hck Nef HTS = inhibitors of Nef-activated human Hck kinase, primary screen, biochemical, Z-Lyte FRET, 384-well, Hck-YEEI | Tyrosine-protein kinase HCK (Homo sapiens), P08631 | Recombinant Hck-YEEI plus Nef, Z-Lyte FRET kinase assay | inhibition, % at 20 µM | 0.68% of 220,000 active;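 active = Hck-Nef kinase inhibition above about 50%, limit read from the data; inactive = inhibition below that limit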;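 note: 0% = DMSO with Hck plus Nef and 100% = Hck alone without Nef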
# Mcl1 Noxa PPI = Mcl-1/Noxa binding inhibitors, primary screen, biochemical, TR-FRET, 1536-well. 1.5% of 220,000 active. Induced myeloid leukemia cell differentiation protein Mcl-1 (Homo sapiens), Q07820. TR-FRET Mcl-1/Noxa peptide binding, 2 h. inhibition, % at 21.7 µM. AID 1022, 2008;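 active = compounds that cut the protein-peptide binding signal by more than 50% relative to plate controls in a single-dose test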;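 note: His-tagged Mcl-1 with rhodamine Noxa BH3 peptide and terbium anti-His antibody; 0% = Mcl-1 plus Noxa peptide wells and 100% = peptide-only wells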
# Target sequence (Q07820 whole entry, looked up): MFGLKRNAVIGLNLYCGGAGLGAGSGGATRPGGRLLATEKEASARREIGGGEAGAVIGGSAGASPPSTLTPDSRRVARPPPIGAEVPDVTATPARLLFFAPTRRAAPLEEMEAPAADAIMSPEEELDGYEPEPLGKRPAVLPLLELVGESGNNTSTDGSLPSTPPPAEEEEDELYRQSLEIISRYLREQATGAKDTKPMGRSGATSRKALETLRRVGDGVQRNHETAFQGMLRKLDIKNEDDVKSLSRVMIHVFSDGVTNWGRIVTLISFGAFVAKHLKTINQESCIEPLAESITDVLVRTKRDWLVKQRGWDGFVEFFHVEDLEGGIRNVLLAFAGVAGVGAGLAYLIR
# Mcl1-Bid inh = Mcl-1/Bid binding inhibitors, primary screen, biochemical, TR-FRET, 1536-well; Induced myeloid leukemia cell differentiation protein Mcl-1 (Homo sapiens), Q07820; AID 1021, 2008; inhibition, % at 21.7 µM; 0.97% of 220,000 active; TR-FRET Mcl-1/Bid-Dy647 peptide binding;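 active = compounds that cut the binding signal by more than half at the single screening dose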;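 note: His-tagged Mcl-1 with europium anti-His antibody binding Bid BH3 peptide; 0% = Mcl-1 plus peptide wells and 100% = peptide-only wells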
# Bim-Mcl-1 = inhibitors of Bim peptide binding to Mcl-1, primary screen, biochemical, bead-based flow cytometry, multiplex; Induced myeloid leukemia cell differentiation protein Mcl-1 (Homo sapiens), Q07820; 0.1% of 190,000 active; Bim peptide-Mcl-1 binding; inhibition, % at 10 µM; in the data active = inhibition above about 40%;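 note: 0% = no compound tracer wells and 100% = peptide blocker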
# Hck Nef conf = retest of Hck:Nef kinase inhibitor hits, confirmation, biochemical, Z-Lyte FRET, 384-well, p-Tyr peptide counterscreen; shares compounds with Hck Nef HTS; Recombinant Hck-YEEI:Nef, Z-Lyte FRET kinase assay; calls only at 10 µM; 28% of 1,300 active; AID 463188, 2010;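 active = average inhibition of at least 50%, with Z-scores no higher than 3 in both the phospho-tyrosine peptide and fluorescence counterscreens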
# Starred values were filed as active, the others as inactive; i = inactive; nt = not tested or not shown; + = active, no number.
SMILES,14-3-3 Bad PPI,eIF4E-4G inh,Hck Nef HTS,Mcl1 Noxa PPI,Mcl1-Bid inh,Bim-Mcl-1,Hck Nef conf
COCCCn1c(N)c(C(=O)NCCC(C)C)c2nc3ccccc3nc21,-1.3,3.6,50.2*,26.4,15.0,0.0,i
CNS(=O)(=O)c1ccc(N=Cc2c(O)n(-c3ccc(C)cc3)c(=O)[nH]c2=O)cc1,0.4,-4.7,17.1,-2.9,-67.5,nt,nt
COc1ccc(N2C(=O)/C(=C/C=C/c3ccccc3[N+](=O)[O-])C(=O)NC2=S)cc1,45.7,35.7*,62.8*,88.6*,82.6*,-1.0,+
CCOc1ccc(N2C(=O)NC(=O)/C(=C\c3cc(OC)c(OC)cc3[N+](=O)[O-])C2=O)cc1,-1.4,7.5,4.7,31.7,-17.7,-1.0,nt
COP(=O)(NC(=O)C(Cl)(Cl)Cl)OC,6.5,-0.7,12.2,1.7,-5.9,nt,nt
C=CCN1C(=O)NC(=O)/C(=C\c2ccc(-c3ccccc3[N+](=O)[O-])o2)C1=O,-13.7,2.8,70.0*,14.8,-52.3,-8.0,+
O=C1NC(=S)NC(=O)C1=Cc1ccc2c(c1)CCN2CCCCl,32.7,24.7,79.0*,100.0*,30.2,nt,+
CC(C)CC1C(C#N)=C(N)Oc2c1c(=O)oc1ccccc21 (configuration not stated),2.0,1.4,0.3,16.5,-14.2,0.0,nt
CC(C)NC(C)C(=O)C12CC3CC(CC(C3)C1)C2 (configuration not stated),5.0,6.4,4.2,14.5,1.3,-5.0,nt
CCn1c(NN=O)nc2ccccc21,0.4,4.0,12.2,42.8,-53.5,0.0,nt
CCc1nnc(NS(=O)(=O)c2ccc(N=Cc3c(O)n(-c4ccc(Cl)cc4)c(=O)[nH]c3=O)cc2)s1,-17.7,1.8,55.6*,-2.8,-19.0,0.0,i
O=C1NC(=O)N(c2ccccc2)C(=O)/C1=C/c1ccoc1,-2.4,-1.6,18.4,5.5,-23.2,3.0,nt
O=C(CNS(=O)(=O)c1ccc(Br)s1)N1CCC2(CC1)OCCO2,4.0,-0.3,3.5,-8.3,-6.8,-1.0,nt
CCOP(=O)(C(NC(=O)c1ccccc1Cl)=C(Cl)Cl)c1ccccc1 (configuration not stated),11.1,-1.1,-0.2,3.0,-18.2,-1.0,nt
Cc1ccc(N2C(=O)/C(=C/c3ccc(CN(CCC#N)S(C)(=O)=O)o3)C(=O)NC2=S)cc1,8.0,9.4,2.8,68.8*,-9.1,0.0,nt
COc1ccc(N2C(=O)NC(=O)/C(=C\c3ccc([N+](=O)[O-])s3)C2=O)cc1,4.5,4.9,63.7*,50.9*,-14.8,1.0,i
O=C(O)CCn1cc(C=C2C(=O)NC(=S)NC2=O)c(-c2cc3ccccc3oc2=O)n1,38.2,16.0,47.7,81.0*,5.3,2.0,nt
CCCCP(=O)(O)c1ccccc1,14.8,-6.9,-1.9,26.9,9.7,1.0,nt
Nc1c(C(=O)NCc2ccco2)c2nc3ccccc3nc2n1Cc1ccc(F)cc1,nt,nt,56.6*,65.5*,52.6*,0.0,i
O=C1NC(=O)N(c2ccc(Cl)cc2)C(=O)/C1=C/c1coc2ccc(O)cc2c1=O,10.9,9.0,74.7*,46.1,-57.8,nt,+
CCCCn1c(N)c(C(=O)OCCOC)c2nc3ccccc3nc21,2.6,-10.8,66.4*,-16.8,-5.1,nt,nt
O=C1NC(=O)N(c2ccccc2)C(=O)/C1=C/c1coc2ccc(O)cc2c1=O,10.3,2.7,86.5*,16.7,-153.6,nt,+
C=CCN1C(=O)/C(=C/c2ccc(N3CCOCC3)o2)C(=O)NC1=S,4.8,2.7,2.7,-47.3,-88.4,-7.0,nt

# Source: PubChem BioAssay (several laboratories)
